In PubChem BioAssay (NCI):
This is part of a sample that, as a whole, favours compounds with a hit. Of some 79,000 tested, about 15% had one in any assay. No stated cut-off is given here; in the data, active means growth inhibition above about 70%; inactive means the rest.

Assays:
[1] = NCI Yeast Anticancer Drug Screen. Data for the rad50 strain (AID 155);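 further: 0% = growth of vehicle-only cultures of the same strain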; conditions: S. cerevisiae rad50 strain growth inhibition; at 50.0 µM; hits give high values
Method in brief: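 Growth of the mutant yeast was measured after compound exposure and referenced to vehicle-treated cultures.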

[2] = NCI Yeast Anticancer Drug Screen. Data for the mec2-1 strain (AID 157); conditions: S. cerevisiae mec2-1 strain, at 50.0 µM, hits give high values
Method in brief: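 Cells of the genetically defined mec2-1 yeast strain are incubated with test compound. Inhibition of growth is calculated against vehicle-treated controls.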

[3] = NCI Yeast Anticancer Drug Screen. Data for the sgs1 mgt1 strain (AID 161);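 further: 0% = growth of cultures given vehicle only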; conditions: S. cerevisiae sgs1 mgt1 strain, at 50.0 µM, hits give high values
Method in brief: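 Mutant yeast exposed to compound; growth scored against vehicle-only wells.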

[4] = NCI Yeast Anticancer Drug Screen. Data for the cln2 rad14 strain (AID 165);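 further: 0% = growth equal to vehicle treated cultures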; conditions: S. cerevisiae cln2 rad14 strain, at 50.0 µM, hits give high values
Method in brief: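 The screen exposed genetically defined yeast (cln2 rad14) to test compounds and scored growth inhibition relative to vehicle-treated controls.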

[5] = NCI Yeast Anticancer Drug Screen. Data for the bub3 strain (AID 167); conditions: S. cerevisiae bub3 mutant strain, at 50.0 µM, hits give high values
Method in brief: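 Whole-cell yeast assay. The mutant strain was incubated with compounds, and growth inhibition was determined by comparison with vehicle-treated cells.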

[6] = NCI Yeast Anticancer Drug Screen. Data for the mlh1 rad18 strain (AID 175); conditions: S. cerevisiae mlh1 rad18 strain growth inhibition; at 50.0 µM; hits give high values
Method in brief: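 Compound-treated yeast growth, normalised to vehicle controls. Strain bears defined DNA repair mutations.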

Measured: growth inhibition

CC(C)NC(=O)CCSCCC(=O)NC(C)C
inactive: [1] 3.6% | [2] -10.7% | [3] -3.75% | [4] -6.8% | [5] -17.9% | [6] 10.1%

Cn1nnnc1/C(=C/c1ccccc1)C(=O)O
inactive: [1] 12.9% | [2] -0.15% | [3] 0.1% | [4] -18.9% | [5] 12.1% | [6] 12.2%

COc1ccc(-c2c(C#N)c(S)n(NS(=O)(=O)c3ccccc3)c(=O)c2C#N)cc1
inactive: [1] 16.8% | [2] 56.7% | [3] 43.7% | [4] -1.5% | [5] 34% | [6] 58%

CC12CCC(=O)C3C1CCCC32
inactive: [1] -0.45% | [2] -6.2% | [3] -13.9% | [4] 1.2% | [5] -2.15% | [6] -21.6%

C/C(=N/NC(=S)Nc1ccccc1Cl)c1cccc(/C(C)=N\NC(=S)Nc2ccccc2Cl)n1
inactive: [1] 39.4% | [2] 16.9% | [3] 39.8% | [4] 6.3% | [5] 32.1% | [6] 24.7%

N#Cc1cc2c(cc1C#N)SCCSCCCSCCS2
inactive: [1] 1.2% | [2] 5% | [3] 1.05% | [4] 22.4% | [5] 6% | [6] -24.8%

CCC(C)CC(O)CC(C)C (stereo not given)
inactive: [1] 13.9% | [2] 8.85% | [3] 1.2% | [4] 12.7% | [5] 2.65% | [6] 13%

COc1cc2c(cc1OC)C(N)CC2=O (stereo not given)
inactive: [1] 3.15% | [2] 1.4% | [3] -7.25% | [4] 3.65% | [5] 0.5% | [6] -75.3%

CCCOC(=O)O[C@H]1CC[C@@]2(C)C(=CC[C@H]3[C@@H]4CC[C@H]([C@H](C)CCCC(C)C)[C@@]4(C)CC[C@@H]32)C1
inactive: [1] -34.6% | [2] -31% | [3] -27.7% | [4] 3.9% | [5] -28.8% | [6] -34.4%

C/C(N)=C\c1nc(=O)ccs1
inactive: [1] 10.9% | [2] 11.8% | [3] 2.35% | [4] 24.8% | [5] 5.2% | [6] 13.3%

O=C(c1cccc(Cl)c1)c1cccc(Cl)c1
inactive: [1] 1.2% | [2] -14.8% | [3] -0.9% | [4] 2.35% | [5] 5.15% | [6] -3.25%

CCC(CCC(=O)c1ccccc1)[N+](=O)[O-] (stereo not given)
inactive: [1] -3.65% | [2] -14.8% | [3] -5.7% | [4] -8.5% | [5] 13.8% | [6] 7.2%

COc1c2c(cc3c(CCc4ccccc4)cc(=O)oc13)CCC(C)(C)O2
inactive: [1] -5.95% | [2] -22.8% | [3] -6.5% | [4] 15.4% | [5] -5.75% | [6] -27.3%

Cc1ccc(N=Nc2ccc(N(C)C)cc2)cc1
inactive: [1] 18.6% | [2] -8.05% | [3] -16.6% | [4] -51.6% | [5] -6.2% | [6] 14.7%

CC(=O)NC(CCCCN(Cc1ccccc1)C(=O)N(C)N=O)C(=O)NCc1ccccc1 (stereo not given)
inactive: [1] 0.3% | [2] -6.7% | [3] 24.4% | [4] -0.15% | [5] -22.9% | [6] -6.4%

C/C(=N\NC(=O)c1ccncc1)c1cccc(F)c1
inactive: [1] -57% | [2] -20.9% | [3] -51.2% | [4] -48.7% | [5] -67.8% | [6] -38%

CC1(c2nc3ccccc3s2)CCCO1 (stereo not given)
inactive: [1] -6.1% | [2] 23.8% | [3] 7.6% | [4] -13.7% | [5] 7.55% | [6] 8.4%

N#CC1CCCCC(=O)N1 (stereo not given)
inactive: [1] 3.55% | [2] 2.2% | [3] -2.05% | [4] -3.6% | [5] -1.2% | [6] -1.55%

CC(C)=CCCC(=O)C(c1nc2nnc(N)n2[nH]c1=O)c1nc2nnc(N)n2[nH]c1=O
inactive: [1] 13.3% | [2] 13.6% | [3] -1.95% | [4] 17.8% | [5] 1.6% | [6] -7.55%

CC(=O)OCC1OC(n2c(C)c(N=Nc3ccc(C)cc3)c(C)c(C#N)c2=S)C(OC(C)=O)C(OC(C)=O)C1OC(C)=O (stereo not given)
inactive: [1] -8.05% | [2] -14.4% | [3] 11.9% | [4] 2.65% | [5] -10.8% | [6] -2.75%
